An excerpt weighted towards active compounds, which were near 4.4% of everything screened.
PfHsp90 yeast 2 – reduces growth (ATP signal) of yeast expressing P. falciparum Hsp90; S. cerevisiae expressing PfHsp90, BacTiter-Glo ATP, 48 h; yeast lacking PDR1 and PDR3 efflux regulators; inhibition, % at 9.4 µM; 310,000 compounds, 0.32% hits; AID 504621;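 active = every replicate shows inhibition above about 80%, whatever the replicate mean, limit read from the data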
SUMO Mot1 rescue – blocks SUMOylation pathway, rescuing yeast Mot1-301 growth. S. cerevisiae Mot1-301 growth rescue, ATP luminescence, 38.5C; percent above DMSO median, 100 means doubled. growth rescue, % at 18.8 µM. AID 2716. 320,000 compounds, 1% hits;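 active = every valid replicate shows activation above 250% relative to neutral control wells; inactive = the rest, any valid replicate at or below 250%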
tim10-1 inh – inhibits growth of tim10-1 mutant yeast; S. cerevisiae tim10-1 ts strain growth, BacTiter-Glo, 24 h; inhibition, % at 20 µM; 330,000 compounds, 2.2% hits; AID 463190;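 active = inhibition of at least 40%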;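 also: mutant grown at 25 °C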
TIM10 inh – TIM10 yeast growth inhibition; S. cerevisiae TIM10 strain growth, BacTiter-Glo luminescence, 24 h; inhibition, % at 10 µM; 330,000 compounds, 1.4% hits; AID 463195;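 active = inhibition of 40% or more at the single tested concentration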;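 also: wild-type TIM10 isogenic control strain grown at permissive 25 °C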
tim23-1 inh – growth inhibitors of tim23-1 mutant yeast. 330,000 compounds, 1.3% hits. inhibition, % at 20 µM. S. cerevisiae tim23-1 growth, BacTiter-Glo luminescence, 24 h. AID 463212;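 active = growth inhibition of the mutant yeast at or above 50%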;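 also: temperature-sensitive mutant grown at 25 °C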
tim10-1 confirm – tim10-1 yeast growth inhibition, confirmed | inhibition, % at 20 µM | 7,400 compounds, 56% hits | S. cerevisiae tim10-1 ts strain growth, BacTiter-Glo, 24 h | shares compounds with tim10-1 inh | AID 463213;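 active = inhibition of yeast growth at or above a set limit in either of two repeat tests at 20 µM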;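 also: tim10-1 mutant grown at permissive 25 °C to find synthetic lethal compounds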
Numbers stand for hits; n = inactive; x = no result shown.

SMILES | PfHsp90 yeast 2 | SUMO Mot1 rescue | tim10-1 inh | TIM10 inh | tim23-1 inh | tim10-1 confirm
COc1ccc(C(=O)OCC(=O)Nc2cc(C)on2)c(OC)c1OC | n | x | 85.3 | n | n | n
CCc1cccc(NC(=S)N2CCC(c3ccccc3)C2)c1 (centres undefined) | n | n | n | n | n | x
O=C(NCc1ccco1)c1ccc([N+](=O)[O-])o1 | x | n | 42 | n | n | n
O=C(c1noc2c1CCc1ccccc1-2)N1CCCc2ccccc21 | n | n | 42 | n | n | n
COc1cc(/C=N/NC(=O)Nc2ccccc2)ccc1OC(C)=O | n | n | n | n | n | x
N#Cc1ccccc1OCC(=O)Nc1cccc(S(=O)(=O)N2CCCC2)c1 | n | n | n | n | n | x
CCN(CC)S(=O)(=O)c1ccc2[nH]cc(C(=O)NC3CC3)c(=O)c2c1 | n | n | n | n | n | x
CCCN(CCC)S(=O)(=O)c1cc(Br)cc2c1N(C(=O)CC)CC2 | x | n | 46.2 | n | n | 34.1
Cc1ccccc1-c1nc(SCc2ccccn2)c2c(=O)n(C)c(=O)n(C)c2n1 | n | n | n | n | n | x
O=C(CC1CS(=O)(=O)CC1CC(=O)Oc1ccccc1F)Oc1ccccc1F (centres undefined) | n | n | 44 | n | n | n
COc1cccc(CNC(=O)CN2C(=O)COc3ccc(S(=O)(=O)N4CCOCC4)cc32)c1 | n | n | n | n | n | x
C=CCN(c1ccccc1OC)S(=O)(=O)c1cccc(C(=O)NCc2cccs2)c1 | n | x | n | n | n | x
CCOC(=O)N1CCN(S(=O)(=O)c2ccc(C(=O)N(CCN(C)C)c3nc4ccc(CC)cc4s3)cc2)CC1 | n | n | n | n | n | x
Cc1[nH]c(C)c(S(=O)(=O)NCCc2ccccc2)c1C(=O)N1CCCCC1 | n | n | n | n | n | x
CC(=O)NC(Cc1c[nH]c2ccccc12)C(=O)N1CCN(S(=O)(=O)c2ccccc2)CC1 (centres undefined) | x | n | n | n | n | x
COc1ccc(OC)c(Nc2nc(NCCC(C)C)nc(N)c2[N+](=O)[O-])c1 | n | n | n | n | n | x
COc1ccc(CNc2oc(COc3ccccc3)nc2C#N)cc1 | x | n | n | n | n | x
O=C(c1ccc(-c2ccccc2)cc1)N1CCN(c2ncccn2)CC1 | n | n | 43.1 | n | n | n
COc1cc(Cl)c(C)cc1NC(=O)c1cccc(OC)c1OC | n | n | 41 | n | n | n
COc1ccc(N2CCC(CNC(=O)Nc3ccccc3)C2)cc1 (centres undefined) | n | n | 41.3 | n | n | 32.9
CCc1ccc(S(=O)(=O)N2CCCC(N3CCN(c4ccc(OC)cc4)CC3)C2)cc1 (centres undefined) | n | n | n | n | n | x
CCOC(=O)c1c(CSc2nc(C)cc(C)c2C#N)n(C)c2cc(Br)c(OC(C)=O)cc12 | n | n | n | n | n | x
COc1ccc(CCNc2oc(COc3ccccc3)nc2C#N)cc1 | n | n | 47 | n | n | 43
Cc1cc(NC(=O)C(C)SCC(=O)O)no1 (centres undefined) | n | n | n | n | n | x
Cc1cc(C)c(OCC(=O)Nc2ccc(S(=O)(=O)N3CCCC3)cc2)c(C)c1 | n | n | 40.7 | n | n | 38.5
SMILES | PfHsp90 yeast 2 | SUMO Mot1 rescue | tim10-1 inh | TIM10 inh | tim23-1 inh | tim10-1 confirm
COc1ccc(N2C(=O)CCC(C(=O)NCCN3CCOCC3)C2c2ccc(OC)c(OC)c2)cc1 (centres undefined) | n | x | x | x | x | x
CCN(Cc1ccccc1)C(=S)NC(=O)c1ccccc1Br | n | n | n | n | n | x
Cc1ccc(C(=O)O/N=C2\CCSc3ccc(C)cc32)cc1 | x | n | 40 | n | n | 33
O=C(NCc1ccccc1)c1ccc(NC(=O)C2CCCCC2)cc1 | n | x | x | x | x | x
Cc1cccc(C(=O)NCCC(=O)Nc2ccc(C#N)cc2)c1 | n | n | n | n | n | x
CC(=O)Nc1nc2ccccc2n1Cc1ccccc1Cl | n | n | 46 | n | n | n
O=C(COC(=O)c1ccc(-n2cnnn2)cc1)Nc1cc(Cl)ccc1F | n | n | n | n | n | x
Cc1[nH]c2c(ccc3ccccc32)c1C1C(CCN)C1(C)C (centres undefined) | x | n | 45 | n | n | 33
O=C(COc1ccc2c3c(c(=O)oc2c1)CCC3)Nc1ccccn1 | n | n | n | n | n | x
Cc1ccccc1N=Nc1c(C)[nH]n(C(N)=S)c1=O | n | n | 41 | n | n | n
O=c1c2ccccc2nnn1CSc1ccc2c(c1)OCCO2 | n | n | 42 | n | n | 35
O=C(Nc1nc(-c2ccc3c(c2)OCO3)cs1)C1COc2ccccc2O1 (centres undefined) | n | n | n | n | n | x
CC[C@@H]1C=C(C(=O)O)[C@H](c2cccc(C)c2)N1S(=O)(=O)c1ccc(C)cc1 | n | x | n | n | n | x
CCn1c(-c2cc(-c3cccc(OC)c3)nc3ccccc23)n[nH]c1=S | x | n | 43 | n | n | n
CCN1C[C@@H]2[C@@H]3C(=O)N(C)C(=O)[C@@H]3[C@](C)(C1=O)N2C(=O)c1ccc(C)cc1 | n | x | x | x | x | x
CCOc1ccccc1NC(=S)NCCc1ccccc1 | n | n | 42 | n | n | n
COc1ccccc1N(C)S(=O)(=O)c1ccc(C(=O)NCC2CCCCC2)cc1 | n | n | n | n | n | x
CCOc1ccccc1N1CCN(C(=S)NCc2ccccc2)CC1 | n | n | 44 | n | n | n
CCn1c2ccc(C)cc2c2n[nH]c(=S)nc21 | n | n | n | n | n | x
COC(=O)C1CCN(C2CC(=O)N(c3cc(C)cc(C)c3)C2=O)CC1 (centres undefined) | 105 | n | 40 | n | n | 32
N/C(=N\OC(=O)c1ccc([N+](=O)[O-])cc1)c1cccnc1 | n | n | 40.2 | n | n | 37.4
COc1ccc(C(=O)N2CCCC(CO)(Cc3ccccc3C)C2)o1 (centres undefined) | n | n | 47.8 | n | n | n
Cc1ccc(S(=O)(=O)/N=C2/C=C(C3C(=O)CC(C)(C)CC3=O)C(=O)c3ccccc32)cc1 | n | n | 41 | n | n | n
Cn1c(N/N=C/c2cccs2)nc2c1c(=O)n(Cc1ccccc1)c(=O)n2C | n | n | 40.3 | n | n | n
O=S(=O)(N1CCCCC1)N1CCN(CC(O)COc2ccc3cc(Br)ccc3c2)CC1 (centres undefined) | x | n | 44.6 | n | n | n
CC(Oc1ccc(F)cc1F)C(=O)NNC(=S)NCC1CCCO1 (centres undefined) | n | n | n | n | n | x
O=C(Nc1nccc(-c2cccs2)n1)c1ccccc1Cl | n | n | n | n | n | x
Cc1cc(OCc2cc(C(=O)NC3CCC3)no2)cc(C)c1Cl | n | n | n | n | n | x
COc1c(/C=C2\SC(=Nc3ccccc3Cl)NC2=O)cccc1[N+](=O)[O-] | n | n | 44 | n | n | 45

Bioassay records: PubChem, several laboratories
